In the supplement of paper PMC11417369:
Whole data set: some 25,000 sequences, median “ln(normalized median fluorescence intensity)” near 9.3, cut for the highest 2% near 10. The list comes from a sample in which the highest values are over-represented; it also holds similar and randomly drawn sequences.

test system: PF3D7_0420300 AP2 domain 1 (GST-tagged); experiment: gcPBM binding intensity (ln(normalized median fluorescence intensity)); higher = stronger DNA binding
In short: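 Each value is the highest Masliner-normalised natural-log median intensity across replicate spots of either orientation of a probe. The probes were primer-extended double-stranded 36-bp intergenic genomic sequences on an Agilent 4 × 180k array, alongside negative controls, exposed for 1 h to GST-tagged P. falciparum DNA-binding domains expressed in E. coli. Bound protein was picked up with Alexa488 anti-GST antibody and scanned at 488 nm.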

Sequence | gcPBM binding intensity (ln)
AACATACAGAAACACACACACACACCCACACCCACA [CACACA_site493] | 10.3
AAAAAACACAGACACACACACATATACATACATACA [CACACA_site2666] | 10.2
TTTATATTATAATATAATAATGATCTTAATTTTTTT [XGTACX_negctrl_site100] | 8.91
TATACGCATATATACACACACATATATATATATATA [CACACA_site3416] | 9.66
AAAAAAAAAAAAAACACACACACAAATACAAATGGT [CACACA_site1721] | 10.2
CAGAAATAGAGATACACACACACATATATTTATGTA [CACACA_site3968] | 10.2
GTATTCTACAGACACATACACACATATATATATATA [CACACA_site3427] | 9.7
ATATAAAGAAAAGGAACACACAAATATATATATATA [CACACA_site463] | 9.57
TTAATATATTAAATCTTACACACTAAAAAATATGTA [CACACA_site307] | 9.16
AGCTATAATAAATATACACACATATATAAATATGTA [CACACA_site6583] | 9.37
AAAATTCTTCGGGGGAGTACAAGGATATTCTACGTT [XGTACX_site3974] | 9.53
TTATATTCTAGAGACACATGCGATTTTTTATTTTAT [TGCATGCA_site649] | 9.42
ATTTCTCTATCGTAATGTACAAAAAAAAGGAAAAAA [XGTACX_site1323] | 9
AAAGAAAATTAAAAAGAACACACAAATATATATATA [CACACA_site9196] | 9.67
CATATAAAAGGACACACACACACATATATATATATA [CACACA_site4674] | 10
AAAATACACGCATACACACACACACCGACACATATA [CACACA_site4523] | 10.2
TACTAGCAAATACATACACACACACCCATATACATA [CACACA_site9163] | 10.1
CACCCATAGAAACACACACACGCATAAAAAAAAAAA [CACACA_site1513] | 9.71
TATACATACCCACCCACACACAAAAAAAAAAAAAAA [CACACA_site4632] | 9.68
AAAAAAAAAAAACACACACACAAATACAAATACATA [CACACA_site415] | 10.2
CAAAAAAAATTATACACACACACACCGATATATATA [CACACA_site4719] | 10.2
TGTTTATATAATATTCTACACACCAACAACAAACAT [CACACA_site8087] | 9.74
ATAAAACAAAAACACACACACATACACAAAAAAAAA [CACACA_site3848] | 10.2

Sequence | gcPBM binding intensity (ln)
AAAAAAAAAAAACACACACACACACTAATATATAAA [CACACA_site8302] | 10.2
AAAAAAAAAAAAAACACACACATACAGACAAAAATG [CACACA_site83] | 10.1
AGCACAGACGGACACACACACATATATATATATATA [CACACA_site4341] | 9.88
CATACCTATAGACACACACACACACGCACGCACAAA [CACACA_site6374] | 10.2
AAGGCAAACAAACACACACACATATATACCTATATA [CACACA_site5203] | 10
CACAAATATATACATACACACATATATACGCATATA [CACACA_site395] | 9.72
AAAATTCATATATACACACACGCACATATATATATA [CACACA_site90] | 9.85
TAGAAGCATGGACACACACACATACATACCCATACA [CACACA_site4916] | 10
ATATATATATATTATGTGCGCATATACCATTTTAAT [GTGCAC_site9575] | 9.32
AAAGAATAATTAAATACACACATATTGCAGTAAAAA [CACACA_site7201] | 9.69
TAAAAGAAATAATATACACACATATATAAAAATAAA [CACACA_site1329] | 9.6
ATATTTTATATGTTCACACATACATAAACATATTTT [CACACA_site4948] | 9.34
CACGCACGCACATACACACACATACACATATAAATA [CACACA_site6907] | 9.95
AAAAAAATAAATAAGACACACACAAAAAAAAAAAAA [CACACA_site8404] | 9.97
ACCACCATATAACATACATGCATCTTTTTTCCCTTC [TGCATGCA_site583] | 9.79
ATATGTATAAAAATCCGTACATAAGTGTGCGTATAT [XGTACX_site4376] | 9.32
AAAAAAAACAGACACACACACAAATATATAAAAATA [CACACA_site1172] | 10
CACACTAAAAGACACACACACACACGCATATAAATA [CACACA_site7874] | 10.2
AAAACAAACGGACACACACACATATATATATATATA [CACACA_site5924] | 9.97
AAAAACTATTGTAGGACACACAAAATTCCAATTTTA [CACACA_site1701] | 9.41
AAAAAAAACAGACACACACACAAATACATACACAAA [CACACA_site705] | 10
AAAAACAACACAGATAAATTAACACACACACACATA [XGTACX_negctrl_site588] | 10.2
ATCAAGCACGGACACACACACACACCCAGACCCCCA [CACACA_site4360] | 10.1

Sequence | gcPBM binding intensity (ln)
TACATATAAAAGTACACACACACACCCATATATATA [CACACA_site941] | 10.2
TAGTATTTATATGATTAACACACATATGGGTATTAA [CACACA_site8363] | 9.28
TTAATGGAAAAATAGGCACACACACCGATATACATA [CACACA_site8356] | 9.94
CATATACACGAACACACACACATATATATATATATA [CACACA_site4437] | 9.84
TCATAGTATAAACACACACACACACCCATATATATA [CACACA_site8512] | 10.3
GAAAAAAAAAAAAAAAAAAAAAGGAAAAAAGTGAAA [CACACA_negctrl_site996] | 9.21
ATTACATACACGCGCACACACAAAAAAAAAAAAAAA [CACACA_site1334] | 9.57
TTTTTATAACAGCTTAGTACATATAAGAATTCTTGC [XGTACX_site5890] | 8.9
CTTGTCATTGGGCACACACACATGTATAGGTTATTA [CACACA_site3058] | 9.7
ATTATAACACCTCCCCCCCTTTTTTTATGAAGACCA [CACACA_negctrl_site1043] | 10.4
AAAATACACGCATACACACACACACGCGCACATATA [CACACA_site6448] | 10.3
AAAAGAATTACTTTCACACATATATATCTGTAAATA [CACACA_site5798] | 9.15
GTATCAAAAGAATACACACACACATACATATATATA [CACACA_site3796] | 10.2
TACAAAAAAAATGTATTTAGGACATATATATGTTTA [XGTACX_negctrl_site455] | 9.02
AATTTTTATACGGATACACACAAAAAAAAATAAAAA [CACACA_site897] | 9.53
AAAAAAAAAAGACACACACACACACTAATACATACA [CACACA_site6473] | 10.2
TATAAATAAATTTATACACACACACCCATATATATA [CACACA_site8183] | 10
TAAATATATATATACACACACACCAAAGCAATAGAT [CACACA_site2940] | 10.3
CATATACATAGACACACACACACATAAATAAATATA [CACACA_site6749] | 10.1
TATCATTTCATATCAAGTACAAACATTTTACATATA [XGTACX_site5307] | 9.12
TATAAAAATAAGCACACACACAAATATATATTTATT [CACACA_site922] | 10.1
CACAAATATATACATACACACATATATACACATATA [CACACA_site8024] | 9.86
CGTATGTATATATATATACACACTTCTGTGATACGA [CACACA_site1949] | 9.33

Sequence | gcPBM binding intensity (ln)
AATATATATATACATACATGCATACATATATATATA [TGCATGCA_site784] | 9.24
AAAGAAAAAAAAAACACACACACACGCATTCAATAT [CACACA_site6169] | 10.1
AAAAAGAAAAAACTTACACACATATATACACCCATG [CACACA_site8079] | 10.1
TACAGATACAGATACACACACACACCGAAATAAATA [CACACA_site4865] | 10.3
AAAAAAAAAAAAAAAACACACAGAACAATATATAAA [CACACA_site4698] | 9.76
TATTCATGCATATACACACACATATATATATATTTT [CACACA_site3955] | 9.85
TATACATATACATATACACACACACCCATAAATAAA [CACACA_site8372] | 9.99
TTTATAACATTTAAGAGTACAAAAAAATAAATAAAT [XGTACX_site1264] | 9.37
AAAACACGCGGACACACACACACACGCCCACATATA [CACACA_site7105] | 10.4
CAAATACCCGGACACACACACACAAAAAAAAAAAAA [CACACA_site4441] | 9.99
CTTATATATTGCCCTTCACACACACCCATATATATA [CACACA_site8795] | 10.1
TATAAAATATAAATAAATAAATAAATATATATATAT [TGCATGCA_negctrl_site448] | 9.11
TAAATATTATATTTATGTACATAAGTTTTTTTTAAT [XGTACX_site3559] | 9.08
ATTTATGAAAAATGTACACACATCAAATGCTTATAT [CACACA_site4068] | 9.42
ACAAAAAAAAAAAAAATACACACACATAAAAAAAAA [TGCATGCA_negctrl_site333] | 9.72
TAAGAAATAAATAGTACACACATAGACACACGCACA [CACACA_site6821] | 9.92
TATATAAATGGACACACACACACCTTATAATTATTA [CACACA_site6093] | 10.2
TAAATAAATTTATACACACACACACCGATATATATA [CACACA_site4622] | 10.1
TTTTTTTATAAAAATGAACACACACCGATATATATA [CACACA_site9161] | 9.63
TATAAATATATATATACACACACATACACAAAAAAA [CACACA_site9191] | 10.2
